An excerpt weighted towards active compounds, which were near 18% of everything screened.
DT40 TDP1 CPT = DT40-hTDP1 cell growth loss with CPT; chicken DT40 Tdp1-/-;hTDP1 cells + 20 nM CPT, ATP luminescence, 48 h; Potency, µM (titrated, usually from 46.2 µM), hits mostly inhibitors; 12% of 420,000 active; further: nearly all actives have a fitted effect of over 55% in size
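Cell growth measured by CellTiter-Glo luminescence after a minimum 48 h, 37 C compound exposure with 20 nM CPT in Tdp1-knockout DT40 cells stably expressing hTDP1, seeded 400/well; qHTS titration format.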
TDP1 block = TDP1 (human) enzyme inhibition; Q9NUW8; recombinant TDP1, AlphaScreen DNA substrate cleavage; Potency, µM (highest dose often 130 µM), hits mostly inhibitors; 0.28% of 350,000 active; AID 485290; further: nearly all actives have a fitted effect of over 40% in size
Target sequence (Q9NUW8 whole entry, looked up): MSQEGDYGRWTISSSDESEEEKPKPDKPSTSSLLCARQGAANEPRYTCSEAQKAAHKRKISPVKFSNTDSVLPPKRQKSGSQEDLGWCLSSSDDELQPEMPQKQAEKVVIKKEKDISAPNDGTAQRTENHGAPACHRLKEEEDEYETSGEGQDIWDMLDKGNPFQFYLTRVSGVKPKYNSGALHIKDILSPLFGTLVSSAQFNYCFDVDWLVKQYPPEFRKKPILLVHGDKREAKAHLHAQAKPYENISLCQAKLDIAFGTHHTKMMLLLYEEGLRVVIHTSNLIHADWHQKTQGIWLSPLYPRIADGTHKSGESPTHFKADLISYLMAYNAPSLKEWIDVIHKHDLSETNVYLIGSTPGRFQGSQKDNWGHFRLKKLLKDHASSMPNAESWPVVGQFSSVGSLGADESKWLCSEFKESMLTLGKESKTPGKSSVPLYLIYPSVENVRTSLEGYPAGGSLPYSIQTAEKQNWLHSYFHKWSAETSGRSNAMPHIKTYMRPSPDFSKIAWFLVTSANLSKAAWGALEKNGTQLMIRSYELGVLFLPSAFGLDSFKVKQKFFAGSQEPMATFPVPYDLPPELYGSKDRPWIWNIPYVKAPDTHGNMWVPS
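Compounds were preincubated with Tdp1 (1 nM final) for 15 min at room temperature before substrate (15 nM final) started a 5 min reaction; beads (10 ug/ml final) were then added for 10 min before AlphaScreen detection.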
TDP1 cell noCPT = qHTS for Inhibitors of human tyrosyl-DNA phosphodiesterase 1 (TDP1): qHTS in cells in absence of CPT; 15% of 420,000 active; DT40 Tdp1-/- hTDP1 cells, no CPT, ATP luminescence, 48 h; Potency, µM (top dose mostly 46.2 µM), hits mostly inhibitors; further: nearly all actives have a fitted effect of over 55% in size
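Compound effects on proliferation are scored in DT40 Tdp1-/-;hTDP1 cells in the absence of CPT. ATP levels (CellTiter-Glo luminescence) are recorded after a ≥48 hr, 37 °C incubation.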
VDR inhibitor = vitamin D3 receptor (human) inhibition | VDR-SRC2-3 peptide fluorescence polarization, 2 h | 0.93% of 400,000 active | Potency, µM, usual class: inhibitors
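VDR–SRC2-3 interaction, FP format. Cmpds 23 nl via pintool, brief spin, 2 h ambient incubation.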
PLK1 PBD block = inhibitors of human PLK1 polo-box domain binding; Plk1 PBD binding of FITC phosphopeptide, fluorescence polarization; 2.8% of 360,000 active; P53350; Potency, µM, most hits filed as inhibitors; AID 720504; further: series mostly up to about 57 µM; nearly all actives have a fitted effect of over 65% in size
KAT2A inh = inhibitors of human GCN5L2 histone acetyltransferase | Q92830 | Potency, µM (highest dose often 58.9 µM), most hits filed as inhibitors | GCN5L2 HAT assay, ThioGlo1 CoA-SH fluorescence | 0.21% of 390,000 active
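ThioGlo1-coupled HAT assay: 20nM GCN5L2, 70uM acetyl-CoA, 75uM H3(1-25) peptide, pH 7.5. Fluorescence read at 340/540nm at start and after 20 min at room temperature.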
Each line names hits and unclear results; the compound was inactive in the other large screens; ! = a repeat was not active. The call rests on the fitted dose curve; in most records, active means well fitted curve in the direction sought with a large enough effect; inconclusive means small, poorly fitted or top-dose-only effect, or another doubt; inactive means no such curve, though single readings can be large; an effect the other way counts as inactive or inconclusive.

CCC(C)(C)C1CCC2(CC1)NC(=O)N(CC(=O)NCCOc1ccccc1)C2=O (stereo not given)	DT40 TDP1 CPT inconclusive, TDP1 cell noCPT inconclusive
CSc1nccc(N2CCN(c3ccc(F)cc3)CC2)n1	DT40 TDP1 CPT 13µM, TDP1 cell noCPT inconclusive
COc1ccc(C2=NOC(C(=O)NCc3ccccn3)C2)cc1OC (stereo not given)	DT40 TDP1 CPT inconclusive
O=C1OC(c2ccccc2)(c2ccccc2)N2CCN(C(=O)NCc3ccc(F)cc3)CC12 (stereo not given)	none (no result: DT40 TDP1 CPT, TDP1 cell noCPT, VDR inhibitor, PLK1 PBD block, KAT2A inh)
O=C1NC(=O)c2cc3ccccc3cc21	none
Cc1ccc(Nc2nc(N)nc(CSC(=S)N3CCOCC3)n2)c(C)c1	DT40 TDP1 CPT inconclusive, TDP1 cell noCPT 26µM
CCC1Sc2ccccc2N(CC(=O)NCc2ccc(C)cc2)C1=O (stereo not given)	DT40 TDP1 CPT inconclusive, TDP1 cell noCPT 23µM (no result: PLK1 PBD block)
O=C(Nc1ccc(-c2csc(-c3ccccc3)n2)cc1)c1ccccc1	DT40 TDP1 CPT inconclusive, TDP1 cell noCPT inconclusive
CC(C)C(C(=O)NCC1CCCO1)N(C(=O)CNS(=O)(=O)c1ccc(F)cc1)C1CCCCC1 (stereo not given)	none (no result: TDP1 block)
O=C(Nc1ccc(Cl)cn1)c1cccc2ccccc12	DT40 TDP1 CPT 5.17µM, TDP1 cell noCPT 5.8µM (no result: TDP1 block)
CCOC(=O)OCC1OC(c2cc(C)cc(C)c2)C=CC1OC(=O)OCC (stereo not given)	none (no result: DT40 TDP1 CPT, TDP1 cell noCPT, VDR inhibitor, PLK1 PBD block, KAT2A inh)
CC1=C(C(=O)Nc2ccc(C)cc2C)C(c2ccccc2[N+](=O)[O-])n2ncc(C(=O)Nc3ccccc3)c2N1 (stereo not given)	DT40 TDP1 CPT inconclusive, TDP1 cell noCPT 25.9µM (no result: PLK1 PBD block)
Cc1cc(C)c2[nH]c(=O)c(CN(Cc3ccco3)C(=O)c3cccs3)cc2c1	none (no result: DT40 TDP1 CPT, TDP1 cell noCPT, VDR inhibitor, PLK1 PBD block)
COc1cc(/C=C(\C#N)C(=O)NCc2ccccc2)ccc1OCc1ccc(C(=O)O)cc1	DT40 TDP1 CPT inconclusive, TDP1 cell noCPT inconclusive, VDR inhibitor inconclusive, PLK1 PBD block 18.9µM
O=C(c1cc(Cl)cc(Cl)c1)N1CCC2CC1c1cc(N3CCCCC3)ccc12 (stereo not given)	DT40 TDP1 CPT inconclusive, TDP1 cell noCPT 21µM (no result: TDP1 block, VDR inhibitor, KAT2A inh)
Cc1noc(C)c1C(=O)N1CCC2(CCCN(C(=O)Nc3cccc(F)c3)C2)CC1	none (no result: TDP1 block, PLK1 PBD block)
COc1cccc(NC(=O)c2ccc3nc(C)sc3c2)c1	DT40 TDP1 CPT 18.4µM, TDP1 cell noCPT inconclusive
O=S(=O)(c1ccccc1)N1N=C(c2cccs2)CC1c1ccc(F)cc1 (stereo not given)	DT40 TDP1 CPT inconclusive, TDP1 cell noCPT inconclusive, PLK1 PBD block 21µM
CN(C=O)c1ccc(CSc2ccccc2)cc1	none (no result: TDP1 block, KAT2A inh)
COc1ccc(O)c(C(=O)c2cnc3c(c2)CN(C)C(=O)N3)c1	DT40 TDP1 CPT 18µM, TDP1 cell noCPT 18µM
O=C(Nc1cccc(S(=O)(=O)Nc2ccc(SC(F)F)cc2)c1)C1CCC1	DT40 TDP1 CPT inconclusive, TDP1 cell noCPT inconclusive
COc1cc(C(=O)c2cocc2C(=O)c2ccc3c(c2)OCO3)cc(OC)c1OC	DT40 TDP1 CPT 0.731µM, TDP1 cell noCPT 0.731µM
COc1ccc(CC(=O)Nc2cccc(SC)c2)cc1OC	DT40 TDP1 CPT 11.6µM, TDP1 cell noCPT 9.2µM
COc1ccc(CCN2C(=O)CC(NNc3ccc([N+](=O)[O-])cc3)C2=O)cc1OC (stereo not given)	DT40 TDP1 CPT 21µM, TDP1 cell noCPT 21µM, PLK1 PBD block inconclusive
O=S1(=O)CC(N2CCCC2)CN1CCc1ccccc1 (stereo not given)	none (no result: TDP1 block, VDR inhibitor, KAT2A inh)
Cc1c(C(=O)N2CCC(C)CC2)oc2ccc3c(c12)C(O)CC1(CCCCC1)O3 (stereo not given)	DT40 TDP1 CPT 16.4µM, TDP1 cell noCPT inconclusive
COc1ccc(C(=O)N/C(=C\c2ccc(SC)cc2)C(=O)NCCCn2ccnc2)cc1OC	none
CCc1ccc(-n2c(SCc3nc(-c4cc(OC)ccc4OC)no3)nnc2-c2ccccc2)cc1	DT40 TDP1 CPT 18µM, TDP1 cell noCPT 21µM (no result: PLK1 PBD block)
COc1ccc(-c2noc(CSc3nnc(-c4ccccc4)n3C)n2)cc1	DT40 TDP1 CPT 23µM!, TDP1 cell noCPT 15µM!
COC(=O)c1ccc(OCCOc2ccccc2C)cc1	TDP1 block 79µM
O=C(NCC(c1cccs1)S(=O)(=O)c1cccs1)c1ccccc1F (stereo not given)	TDP1 cell noCPT inconclusive (no result: PLK1 PBD block)
O=C(NCc1cccs1)C1CC(c2ccccc2O)=NO1 (stereo not given)	DT40 TDP1 CPT 21µM, TDP1 cell noCPT inconclusive

Assay outcomes from PubChem BioAssay.
